In all, about 2,300 compounds went through this assay and about 55 (2%) were called active.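 How the source made its calls: active means share of green or green-and-red cells above 9 and 9% in run 1 or 4 and 3% in run 2; inactive means the rest, inconclusive results apart.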 The list is a sample of the results.

The test in a line: differentiation of ER-HoxA9 arrested myeloid cells – cell-based, GFP/Mac1 flow cytometry, cherry pick 01, confirmation (AID 651706).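 On differentiation response: plate controls were double positive share in DMSO wells for no effect and share in positive control wells for full effect.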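 On double positive cells: share of live cells carrying both lysozyme GFP and MAC1 staining after four days.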 The note with it: ER-HoxA9 myeloid progenitors, stronger effect = higher value; differentiation response: GFP/Mac1 double-positive flow; double positive cells: measured here: percent double positive cells.
`COc1ccc(-c2ccc(OC(=O)NC3CCS(=O)(=O)C3)cc2)cc1` (centres undefined): the differentiation response was 2.2% (inactive) and the double positive cells stood at 0.5%.

In the case of `Cc1c(C(=O)OCC(=O)N(CCC#N)c2ccccc2)oc2c1ccc1ccccc12`, the differentiation response was 0% (inactive) and the double positive cells amounted to 0%.

As to `CC(C)C(=O)N1CCN(c2nc(-c3ccccc3)c3c(c2C#N)CC(C)(C)OC3)CC1`, the differentiation response is 1.8% (inactive) and the double positive cells came to 1.6%.

On to `CN1OC(COC(=O)c2ccc(Cl)cc2)CC1c1ccccc1` (centres undefined), for which the differentiation response is 1.05% (inactive) and the double positive cells turned out to be 0.8%.

For `Cc1ccc(C)c(S(=O)(=O)N2CCN(c3ncnc4sccc34)CC2)c1`, the differentiation response was 5.55% (inactive) and the double positive cells turned out to be 0%.

With `CC(=O)N1c2ccc(S(=O)(=O)N3CCCC(C(=O)Nc4cccc(F)c4)C3)cc2CC1C` (centres undefined), the differentiation response is 1.45% (inactive) and the double positive cells was found to be 0.95%.

Regarding `COc1ccccc1NC(=O)c1cc(Cl)nnc1Cl`, the differentiation response is 0% (inactive) and the double positive cells was 0%.

On to `CN1CCC(CN)(N2CCN(c3ccccc3)CC2)CC1`, for which the differentiation response is 1.95% (inactive) and the double positive cells came to 1.25%.

With `Cc1cccc(C)c1NC(=O)CCS(=O)(=O)c1cccc2nsnc12`, the differentiation response was 2% (inactive) and the double positive cells worked out at 1.5%.

On to `CC#CC[N+](C)(C)CCCCCC`, for which the differentiation response was 5.9% (inactive) and the double positive cells was 3.9%.

On to `COc1ccc(C2CC(c3cccc(OC)c3)=NN2c2ccc(S(N)(=O)=O)cc2)cc1` (centres undefined), for which the differentiation response is 2.25% (inactive) and the double positive cells was found to be 1.4%.

Turning to `C/C(=C\c1ccccc1)C1NC(=O)c2c(sc3c2CCCC3)N1` (centres undefined), the differentiation response was 1.1% (inactive) and the double positive cells is 0.75%.

With `Cc1ccc2nc(-c3ccccn3)cc(C(=O)Nc3ccc4c(c3)OCO4)c2c1`, the differentiation response is 1.4% (inactive) and the double positive cells amounted to 0.8%.

As to `Cc1ccc2c(c1)C1C[N+](C)(CC(=O)c3ccccc3)CCC1N2C(=O)c1ccccc1Cl` (centres undefined), the differentiation response was 4.1% (inactive) and the double positive cells is 2.05%.

Regarding `CC(=O)Nc1ccc(S(=O)(=O)Nc2ccc(N3CCOCC3)c(F)c2)cc1`, the differentiation response is 1.45% (inactive) and the double positive cells turned out to be 1%.

For the compound `CCCC(=O)Nc1c(O)c2ccccc2[nH]c1=O`, the differentiation response is 1.45% (inactive) and the double positive cells came to 1.1%.

For the compound `O=C(CN1C(=O)NC(Cc2c[nH]c3ccccc23)C1=O)Nc1ccccc1C(F)(F)F` (centres undefined), the differentiation response was 1.7% (inactive) and the double positive cells stood at 1.2%.

As for `Nc1nc(Nc2ccccc2F)nc(NC2CCCCC2)c1[N+](=O)[O-]`, the differentiation response was 51.1% (inactive) and the double positive cells is 25%.

Turning to `COc1ccc(C(=O)N(Cc2ccccc2)c2ccc(C)cc2)cc1S(=O)(=O)N1CCOCC1`, the differentiation response is 1.9% (inactive) and the double positive cells was 0.95%.

For the compound `CSc1nnc(-c2ccncc2)n1CCCN1CCCC1=O`, the differentiation response is 1.75% (inactive) and the double positive cells turned out to be 1.15%.

On to `Clc1ccc(-c2nnc(SCc3nc4ccccc4s3)o2)cc1`, for which the differentiation response was 1.05% (inactive) and the double positive cells came to 1%.

On to `Cc1ccc(C(=O)NC2CCCC(C)C2C)cc1S(=O)(=O)N1CCCCC1` (centres undefined), for which the differentiation response was 4.6% (inactive) and the double positive cells was 3.95%.

(Values after PubChem BioAssay AID651706 (NMMLSC, 2012).)
